A selection: hits, their analogues and other compounds. The true share with any hit is near 2.6%.
NFkB binder = binders of human NF-kappa-B p105; P19838; calls only; actives 1.3% (n = 17,000); Small molecule microarray, anti-His fluorescence binding;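 active means spot fluorescence over background significantly raised, with a chance value under 7% in all four replicate spots of the compound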;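 further: probe protein is his-tagged human p50 processed subunit at 1 µg/ml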
Target sequence (P19838 1-433 limits assumed): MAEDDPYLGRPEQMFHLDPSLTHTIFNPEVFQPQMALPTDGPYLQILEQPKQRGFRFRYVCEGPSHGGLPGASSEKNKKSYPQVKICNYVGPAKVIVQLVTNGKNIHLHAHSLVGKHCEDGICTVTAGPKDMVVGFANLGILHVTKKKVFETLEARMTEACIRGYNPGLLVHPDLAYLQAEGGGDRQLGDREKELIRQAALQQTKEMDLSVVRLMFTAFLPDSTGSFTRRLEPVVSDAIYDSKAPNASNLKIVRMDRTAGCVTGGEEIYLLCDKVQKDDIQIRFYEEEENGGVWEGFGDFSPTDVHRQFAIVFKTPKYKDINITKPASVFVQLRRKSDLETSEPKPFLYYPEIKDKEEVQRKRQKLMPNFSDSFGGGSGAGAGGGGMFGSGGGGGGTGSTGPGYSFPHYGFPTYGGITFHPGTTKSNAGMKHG
STAT3 SMM = binds human STAT3 on microarray; actives 0.2% (n = 17,000); calls only; P40763; Small molecule microarray, His-STAT3 binding, anti-His fluorescence; AID 624138;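 active means compounds whose four printed spots each show fluorescence over background unusually high for their array block, chance value under 7%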
c-Myc SMM = binds human c-Myc on microarray. actives 1.5% (n = 17,000). small molecule microarray, His-c-Myc binding, anti-His fluorescence. P01106. calls only;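 active means spot fluorescence over background with P-value below 7% in all four replicate spots, showing protein binding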
p53 PUMA act = restores mutant p53 pathway signaling in SW480 cells | SW480 PUMA-promoter luciferase, p53 mutant reactivation | activation, % at 9.98 µM | actives 1.5% (n = 28,000); in the data active means activation above about 52%
p53 mut binder = mutant p53 (human) binding; small molecule microarray binding, anti-GST fluorescence; calls only; actives 0.4% (n = 17,000); AID 624136;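 active means compounds whose four printed spots each glow above background more than chance allows, each with a p-value under 7%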
A number is an active result; 0 = inactive; - = no result given; + = active, no number.

SMILES | NFkB binder | STAT3 SMM | c-Myc SMM | p53 PUMA act | p53 mut binder
CCOC(=O)c1c(NC(=S)Nc2nc(C)cc(C)n2)sc2c1CCCCCC2 | 0 | 0 | 0 | 0 | 0
COc1ccc(C(=O)Nc2ccccc2C(=O)NC(C(=O)O)C(C)C)cc1 (stereo unspecified) | 0 | 0 | + | 0 | 0
CNc1cc(OC)c(C(=O)NC2CCN(Cc3ccccc3)C2C)cc1Cl (stereo unspecified) | 0 | 0 | 0 | 0 | 0
CC(C)CC(NC(=O)OCC1c2ccccc2-c2ccccc21)C(=O)O (stereo unspecified) | 0 | 0 | 0 | 64.2 | 0
C=CCSc1n[nH]c(-c2ccc(C(F)(F)F)cc2)n1 | - | - | - | 111.0 | -
Cc1noc(C)c1NC(=O)Nc1ccc2c(c1)C(=O)N([C@@H](C)CO)C[C@@H](C)[C@@H](CN(C)C(=O)C1CCCCC1)OCCCC[C@@H](C)O2 | 0 | + | 0 | 0 | 0
CC(C)NC(=O)N(C)C[C@@H]1Oc2c(NS(=O)(=O)c3ccccc3)cccc2C(=O)N([C@@H](C)CO)C[C@H]1C | 0 | 0 | 0 | 0 | 0
C[C@@H]1CN([C@H](C)CO)C(=O)c2cc(NC(=O)CCCN(C)C)ccc2O[C@H]1CN(C)C(=O)Nc1cccc2ccccc12 | 0 | 0 | 0 | 0 | 0
O=C(c1ccccc1Cl)n1nc(-c2ccccc2)nc1NCc1ccco1 | - | - | - | 0 | -
CCc1ccc(OCC(=O)Nc2ccc(-c3nc4ccccc4s3)c(O)c2)cc1 | - | - | - | 122.8 | -
C=CCOC(=O)[C@@H]1[C@H]2C(=O)O[C@H](c3ccccc3)[C@H](c3ccccc3)N2[C@H](c2ccc(OCCOC(=O)[C@@H]3C[C@@H]4C(=O)N5CCC[C@H]5C(=O)N4[C@@H]3c3ccc(O)cc3)cc2)[C@@]12C(=O)Nc1ccc(I)cc12 | 0 | 0 | 0 | - | 0
CNC[C@H]1Oc2ccc(NS(=O)(=O)c3cn(C)cn3)cc2CC(=O)N([C@H](C)CO)C[C@@H]1C | 0 | 0 | 0 | 0 | 0
C[C@H](CO)N1C[C@H](C)[C@@H](CN(C)C(=O)Nc2ccc(F)cc2)Oc2ccc(NS(=O)(=O)c3ccc(Cl)cc3)cc2CC1=O | 0 | 0 | 0 | 0 | 0
COc1ccc(C2CC(=O)c3c(O)cc(O)cc3O2)cc1O (stereo unspecified) | 0 | 0 | 0 | 63 | 0
C=CCN1Cc2ccccc2[C@H]2OC(c3ccc(OCCCO)cc3)=N[C@@]2(CC=C)C1=O | 0 | 0 | 0 | - | +
Cc1cc2nc(SCc3ccccc3C#N)[nH]c2cc1C | - | - | - | 68 | -
C[C@H](CO)N1C[C@H](C)[C@H](CN(C)S(=O)(=O)c2cn(C)cn2)Oc2ncc(C#Cc3ccccc3)cc2C1=O | 0 | 0 | 0 | 0 | 0
C[C@@H]1CN([C@H](C)CO)C(=O)Cc2cc(NS(=O)(=O)c3ccc(Cl)cc3)ccc2O[C@H]1CN(C)CC1CCCCC1 | 0 | 0 | + | 0 | 0
N#Cc1cc2c(nc1SCC(=O)Nc1ccccc1C(F)(F)F)CCC2 | - | - | - | 111 | -
c1ccc(OCc2nc3ccccc3n2Cc2ccccn2)cc1 | 0 | 0 | 0 | 59.0 | 0
COc1ccc(-c2nc(SCC(=O)Nc3cccc(C(F)(F)F)c3)n[nH]2)cc1 | - | - | - | 0 | -
Fc1ccccc1OCCCCSc1ncccn1 | 0 | 0 | 0 | 0 | 0
Cc1ccc(NC(=O)C(C)Oc2ccc(Cl)cc2Cl)c([N+](=O)[O-])c1 (stereo unspecified) | 0 | 0 | 0 | 77.0 | 0
C[C@@H]1CN([C@@H](C)CO)C(=O)Cc2cc(NS(=O)(=O)c3ccc(Cl)cc3)ccc2O[C@@H]1CN(C)C(=O)Nc1ccc(F)cc1 | + | 0 | + | 0 | 0
Cc1noc(C)c1S(=O)(=O)N(C)C[C@@H]1OCCCC[C@H](C)Oc2ccc(NC(=O)NC(C)C)cc2C(=O)N([C@H](C)CO)C[C@H]1C | + | 0 | + | 0 | 0
SMILES | NFkB binder | STAT3 SMM | c-Myc SMM | p53 PUMA act | p53 mut binder
c1cnc(SCCCCOc2ccc3c(c2)CCC3)nc1 | - | - | - | 70.9 | -
C#C[C@]1(O)CC[C@H]2[C@@H]3CCC4=Cc5oncc5C[C@]4(C)[C@H]3CC[C@@]21C | 0 | 0 | + | - | -
CC(=O)Nc1ccccc1NC(=O)COc1ccc2ccccc2c1Br | 0 | 0 | 0 | 0 | 0
CC(C)OC(=O)CSc1nc2c(cc1C#N)CCCCC2 | - | - | - | 98 | -
COc1ccccc1-c1nc(SCc2ccc(C(=O)O)cc2)n[nH]1 | - | - | - | 0 | -
CC1(C)CC[C@]2(C(=O)O)CC[C@]3(C)C(=CCC4[C@@]5(C)CC[C@H](O[C@@H]6O[C@H](C(=O)O)[C@@H](O[C@@H]7O[C@H](CO)[C@@H](O)[C@H](O)[C@H]7O)[C@H](O)[C@H]6O[C@@H]6O[C@H](CO)[C@@H](O)[C@H](O)[C@H]6O)C(C)(C)C5CC[C@]43C)C2C1 (stereo partly specified) | + | + | + | 0 | 0
C=CCOC(=O)[C@H]1[C@@H]2C(=O)O[C@@H](c3ccccc3)[C@@H](c3ccccc3)N2[C@@H](c2ccc(OCCOC(=O)[C@@H]3C[C@@H]4C(=O)N[C@@H](CC(C)C)C(=O)N4[C@@H]3c3cccc(OCCO)c3)cc2)[C@]12C(=O)Nc1ccc(I)cc12 | + | 0 | 0 | - | +
CC1OC(O[C@H]2CC[C@@]3(C)C(CC[C@]4(C)C3CC=C3[C@@H]5CC(C)(C)C[C@@H](O)[C@]5(C)CC[C@]34C)[C@@]2(C)CO)C(OC2OC(C(=O)O)C(O)C(O)C2OC2OCC(O)C(O)C2O)C(O)C1O (stereo partly specified) | 0 | 0 | 0 | 0 | 0
C[C@@H]1CCCCO[C@H](CN(C)C(=O)C2CCCCC2)[C@H](C)CN([C@@H](C)CO)C(=O)c2cc(NS(=O)(=O)c3cccs3)ccc2O1 | 0 | + | 0 | 0 | 0
Fc1cccc(/C=N/N=C/c2cccc(F)c2)c1 | 0 | 0 | 0 | 88 | 0
COc1ccc(NC(=O)C(C)N2c3cccc4cccc(c34)S2(=O)=O)cc1OC (stereo unspecified) | - | - | - | 0 | -
CCc1ccc(OCC(=O)Nc2ccccc2C(=O)OC)c(Br)c1 | - | - | - | 58.7 | -
Cc1noc(C)c1NC(=O)Nc1ccc2c(c1)C(=O)N([C@H](C)CO)C[C@@H](C)[C@@H](CN(C)C(=O)C1CCCCC1)OCCCC[C@H](C)O2 | 0 | 0 | 0 | 0 | 0
O=C(c1cccs1)n1nc(-c2ccccc2)nc1NCc1ccco1 | - | - | - | 85.5 | -
C[C@H](CO)N1C[C@H](C)[C@@H](CN(C)C(=O)Nc2ccccc2)Oc2ccc(NC(=O)CCN3CCOCC3)cc2C1=O | 0 | 0 | 0 | 0 | 0
CNC[C@H]1OCCCC[C@@H](C)Oc2ccc(NS(=O)(=O)c3cccs3)cc2C(=O)N([C@H](C)CO)C[C@H]1C | 0 | 0 | 0 | 0 | 0
O=C(CSc1ncnc2scc(-c3ccc(Cl)cc3)c12)NCC1CCCO1 (stereo unspecified) | 0 | 0 | 0 | 0 | 0
O=c1[nH]cnc2ccc(NC(=S)NC3CC3)cc12 | - | - | - | 0 | -
Cc1ccc(-c2noc(CSc3nc(C)cc(C)n3)n2)cc1 | - | - | - | 63 | -
